In PubChem BioAssay (NCI):
This is part of a sample that, as a whole, favours compounds with a hit. Of some 83,000 tested, about 20% had one in any assay.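 The test compound was applied at a single concentration to cells in 96-well plates for 48 hours, and percent growth was recorded.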 Active and inactive are the calls of the source. Rule for the calls: active = growth percent below 10; inactive = the rest.

Experiments:
Test in all cases: NCI-60 one-dose screen, 48 h (100 = growth as untreated, 0 = no growth, -100 = all killed)
Conditions in all cases: 10 µM
NCI-H23 lung = tested on: NCI-H23 lung
NCI-H226 lung = tested on: NCI-H226 lung
NCI-H322M lung = tested on: NCI-H322M lung
HOP-62 NSCLC = tested on: HOP-62 NSCLC
NCI-H460 lung = tested on: NCI-H460 lung
NCI-H522 lung = tested on: NCI-H522 lung
A549/ATCC NSCLC = tested on: A549/ATCC NSCLC
786-0 renal = tested on: 786-0 renal
COLO 205 colon = tested on: COLO 205 colon
DU-145 prostate = tested on: DU-145 prostate
K-562 leukemia = tested on: K-562 leukemia
MALME-3M melanoma = tested on: MALME-3M melanoma
MDA-MB-231 breast = tested on: MDA-MB-231 breast
RXF 393 renal = tested on: RXF 393 renal
SF-268 CNS = tested on: SF-268 CNS
SF-295 CNS = tested on: SF-295 CNS
SF-539 CNS = tested on: SF-539 CNS
UACC-257 melanoma = tested on: UACC-257 melanoma
M14 melanoma = tested on: M14 melanoma
HCT-15 colon = tested on: HCT-15 colon

Measured: growth

CCCCC(CCCCCC(CCCC)NCc1ccc2c(c1)OCO2)NCc1ccc2c(c1)OCO2 (stereo not given)
active: NCI-H23 lung -98.5% | NCI-H226 lung -77.9% | NCI-H322M lung -91.6% | HOP-62 NSCLC -98.9% | NCI-H460 lung -98.4% | NCI-H522 lung -91.2% | A549/ATCC NSCLC -99.2% | 786-0 renal -100% | COLO 205 colon -97.5% | DU-145 prostate -100% | K-562 leukemia -72.3% | MALME-3M melanoma -69.3% | MDA-MB-231 breast -86% | RXF 393 renal -93.3% | SF-268 CNS -96.8% | SF-295 CNS -79.7% | SF-539 CNS -100% | UACC-257 melanoma -86.9% | M14 melanoma -100% | HCT-15 colon -88%

CC1(C)N=C(N)N=C(N)N1c1ccc(CCc2ccccc2)c(Cl)c1
active: NCI-H522 lung 1.84% | UACC-257 melanoma 3.1%
inactive: NCI-H23 lung 21.4% | NCI-H226 lung 32.4% | NCI-H322M lung 28.7% | HOP-62 NSCLC 26.3% | NCI-H460 lung 10.1% | A549/ATCC NSCLC 10.4% | 786-0 renal 20.3% | COLO 205 colon 16% | DU-145 prostate 27.1% | K-562 leukemia 11.2% | MALME-3M melanoma 43.3% | MDA-MB-231 breast 39.7% | RXF 393 renal 44% | SF-268 CNS 21.1% | SF-295 CNS 17.7% | SF-539 CNS 21.8% | M14 melanoma 20.5% | HCT-15 colon 39.7%

COC(=O)C1(C)Cc2cc(OC(C)=O)c(OC(C)=O)cc2N1 (stereo not given)
inactive: NCI-H23 lung 91.5% | NCI-H226 lung 113% | NCI-H322M lung 116% | HOP-62 NSCLC 117% | NCI-H460 lung 107% | A549/ATCC NSCLC 31.6% | 786-0 renal 103% | COLO 205 colon 53.7% | DU-145 prostate 104% | K-562 leukemia 16% | MALME-3M melanoma 79.7% | MDA-MB-231 breast 101% | RXF 393 renal 61.8% | SF-268 CNS 87.5% | SF-295 CNS 121% | SF-539 CNS 91.3% | UACC-257 melanoma 19% | M14 melanoma 87.3% | HCT-15 colon 35.6%
active: NCI-H522 lung -55.8%

CC(C)(Cl)CCC1=C(Cl)C(=O)c2ccccc2C1=O
inactive: NCI-H23 lung 32.9% | NCI-H226 lung 62.8% | NCI-H322M lung 100% | HOP-62 NSCLC 59% | NCI-H460 lung 65.6% | A549/ATCC NSCLC 82% | 786-0 renal 101% | COLO 205 colon 84% | DU-145 prostate 104% | MALME-3M melanoma 128% | MDA-MB-231 breast 34.1% | RXF 393 renal 28.8% | SF-268 CNS 65.7% | SF-295 CNS 105% | SF-539 CNS 37.4% | UACC-257 melanoma 39.2% | M14 melanoma 63.9% | HCT-15 colon 22.7%
active: NCI-H522 lung -29.7% | K-562 leukemia -20%

COc1ccc(-c2nn(-c3cccc(NC(=O)Nc4cccc(C(F)(F)F)c4)c3)cc2-c2ccncc2)cc1Cl
active: NCI-H23 lung 5.45% | NCI-H460 lung 2.43% | NCI-H522 lung -6.94% | A549/ATCC NSCLC 7.5% | COLO 205 colon 1.37% | K-562 leukemia 8.89% | MALME-3M melanoma -10.4% | MDA-MB-231 breast 1.25% | SF-295 CNS 5.07% | UACC-257 melanoma -5.98% | M14 melanoma 4.56%
inactive: NCI-H226 lung 25.7% | NCI-H322M lung 24.4% | HOP-62 NSCLC 25.2% | 786-0 renal 24.2% | DU-145 prostate 22% | RXF 393 renal 23.2% | SF-268 CNS 23.5% | SF-539 CNS 16.2% | HCT-15 colon 23.5%

Cc1ccc(-c2n[nH]c(=O)c3noc(-c4ccc(C)cc4)c23)cc1
active: COLO 205 colon -25.1% | SF-539 CNS 3%
inactive: NCI-H23 lung 61.8% | NCI-H226 lung 80.9% | NCI-H322M lung 49.5% | HOP-62 NSCLC 29.2% | NCI-H460 lung 17.3% | NCI-H522 lung 16.4% | A549/ATCC NSCLC 36.8% | 786-0 renal 48.4% | DU-145 prostate 25.2% | K-562 leukemia 13.2% | MALME-3M melanoma 26.4% | MDA-MB-231 breast 58.1% | RXF 393 renal 38% | SF-268 CNS 53.5% | SF-295 CNS 49.3% | UACC-257 melanoma 55.9% | M14 melanoma 28.8% | HCT-15 colon 33.1%

O=C1/C(=C\c2ccc(Cl)cc2)CN(C(=S)Nc2ccccc2)C/C1=C\c1ccc(Cl)cc1
active: NCI-H23 lung -52.8% | NCI-H226 lung -70.1% | NCI-H322M lung -20.7% | HOP-62 NSCLC -55.4% | NCI-H460 lung -70.8% | NCI-H522 lung -88.2% | A549/ATCC NSCLC -21.4% | 786-0 renal -86% | COLO 205 colon -86.1% | DU-145 prostate -73.2% | K-562 leukemia 2.61% | MALME-3M melanoma -39.9% | MDA-MB-231 breast -17.3% | RXF 393 renal -88.6% | SF-268 CNS -72.4% | SF-295 CNS -53.3% | SF-539 CNS -94.4% | UACC-257 melanoma -55.4% | M14 melanoma -65.3% | HCT-15 colon -34.7%

CCN(CC)Cc1cc(Nc2ccnc3cc(Cl)ccc23)ccc1OC
active: M14 melanoma 7.19%
inactive: NCI-H23 lung 87.8% | NCI-H226 lung 105% | NCI-H322M lung 99% | HOP-62 NSCLC 88% | NCI-H460 lung 90.1% | NCI-H522 lung 69.3% | A549/ATCC NSCLC 89.6% | 786-0 renal 97.4% | COLO 205 colon 62.4% | DU-145 prostate 107% | K-562 leukemia 45.1% | MALME-3M melanoma 110% | MDA-MB-231 breast 55.7% | RXF 393 renal 64.2% | SF-268 CNS 96.6% | SF-295 CNS 91% | SF-539 CNS 62.7% | UACC-257 melanoma 94.4% | HCT-15 colon 56.4%
